D1 potentiator = human D1 dopamine receptor positive modulation. hit rate 0.036% among 360,000. potentiation, % at 10 µM. AID 504651. HEK293 TREx D1 cells, calcium flux, dopamine EC20 potentiation; in the data active = potentiation above about 30%
Target sequence (P21728 whole entry, looked up): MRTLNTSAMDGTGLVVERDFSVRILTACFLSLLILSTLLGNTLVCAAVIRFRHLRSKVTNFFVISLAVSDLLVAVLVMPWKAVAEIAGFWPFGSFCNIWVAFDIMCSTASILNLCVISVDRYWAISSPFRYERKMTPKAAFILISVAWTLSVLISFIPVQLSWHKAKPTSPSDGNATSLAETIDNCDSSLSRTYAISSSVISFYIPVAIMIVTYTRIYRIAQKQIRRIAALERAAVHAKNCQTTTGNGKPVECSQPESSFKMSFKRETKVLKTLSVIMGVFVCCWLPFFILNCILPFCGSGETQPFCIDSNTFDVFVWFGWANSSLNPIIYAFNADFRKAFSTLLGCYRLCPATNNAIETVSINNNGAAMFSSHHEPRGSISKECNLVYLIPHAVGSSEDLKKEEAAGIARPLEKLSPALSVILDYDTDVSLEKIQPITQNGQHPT
D1 antagonist = blocks dopamine activation of the human D1 receptor; P21728; HEK293 TREx D1 cells, calcium flux, dopamine EC80; stronger effect = lower value; activity change, negative = inhibition, % at 10 µM; hit rate 3.2% among 360,000; AID 504652; in the data active = activity change below about -30%
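Calcium flux readout: force-coupled, inducible Hek293 Trex D1 line, cells induced overnight at 30 C with tetracycline, dye-loaded 30–90 min at RT. Antagonism scored against EC80 dopamine challenge given 180 s after compound.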
D1 ag = agonists of human D1 dopamine receptor; HEK293 T-REx D1 cells, calcium flux, agonist mode; activation, % at 2 µM; hit rate 1% among 360,000; AID 504660; in the data active = activation above about 30%
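Agonism was scored from calcium flux recorded over 180 s (1 read/s) after pintool compound addition, following a 10-cycle baseline. Cells were inducible force-coupled HEK293 TREx D1, plated overnight at 30 C and loaded with no-wash calcium dye.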
D3 ag = activates the human D3 dopamine receptor. P35462. D3R DiscoveRx beta-arrestin cells, luminescence, 90 min. max activation, %. hit rate 0.58% among 410,000. AID 652048; in the data active = max activation above about 30%
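Cells at 1500/well, incubated overnight, then treated with pinned compounds (dopamine as control) for 90 min at 37 degrees C. DiscoveRx reagent added for 30 - 60 minutes at room temperature; luminescence read.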
DRD3 antagonist = blocks the human D3 dopamine receptor; hit rate 2.5% among 360,000; D3R cells, DiscoveRx beta-arrestin luminescence, antagonist mode; stronger effect = lower value; P35462; max response, negative = inhibition, %; AID 652054; in the data active = max response below about -50%; inconclusive = no clear call, values can overlap the other calls
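Cells expressing the human receptor were seeded at 1500 cells/well, incubated overnight at 37 degrees C in 5% CO2, then exposed to library compounds with dopamine controls for 90 minutes at 37 degrees C before luminescent detection.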
Each line names hits and unclear results; the compound was inactive in the other large screens. Rows were chosen to be rich in hits. Some 6% of all compounds tested hit in one or more screens of this group.

O=C(COC(=O)c1ccccc1C(=O)c1ccc(Cl)c([N+](=O)[O-])c1)NC1CCCCCC1	D1 antagonist -34, DRD3 antagonist inconclusive
CCOc1cccc(C(=O)N(Cc2ccc(C(C)C)cc2)C2CCS(=O)(=O)C2)c1 (stereo unspecified)	none (no result: DRD3 antagonist)
COC(=O)CN1C(=S)N(c2ccc(Cl)cc2)C(=O)C1CC(=O)Nc1ccccc1 (stereo unspecified)	D1 antagonist -31.9
C[C@H](NC(=O)c1nc[nH]c1C(=O)NCc1ccccc1)c1ccccc1	D1 antagonist -41
O=C(COc1ccccc1)Nc1ccc([N+](=O)[O-])cc1	D1 antagonist -82
CCOc1ccc(S(=O)(=O)N(CC(=O)Nc2ccc3c(c2)OCO3)c2ccc(C)cc2)cc1	none (no result: DRD3 antagonist)
Cc1ccc(N(C)S(=O)(=O)c2cccc(C(=O)Nc3ccc(C)cn3)c2)cc1	D1 antagonist -88
COc1cccc(OC)c1OCCN1CCN(C(c2ccccc2)c2ccccc2)CC1	DRD3 antagonist -108.8
CCCS/C(N)=N/N=C/c1cc(C)ccc1O	none
CNCCOc1ccccc1OC(C)C	DRD3 antagonist -79
CCN1CCc2nc(N)sc2C1	D3 ag 40
O=C(NCc1ccc(Cl)nc1)c1ccc2sc([C@@H]3O[C@H](CO)[C@H](O)[C@H](O)[C@H]3O)nc2c1	none (no result: D1 potentiator, D1 antagonist, D1 ag)
Cc1cc(Cl)c(S(=O)(=O)Nc2ccc3c(c2)OCO3)cc1OCC(N)=O	D1 antagonist -34
O=C1COc2ccc(C(=O)COC(=O)c3ccccc3[N+](=O)[O-])cc2N1	none
COc1ccc(/C=C/C(=O)NC(=S)NNC(=O)c2c(-c3ccccc3)noc2C)cc1	none
NS(=O)(=O)c1ccc(NC(=O)/C=C/c2cccc(Cl)c2)cc1	none
CCCOc1ccc(C(=O)OCC(=O)c2c(N)n(C)c(=O)n(C)c2=O)cc1OCC	none
O=[N+]([O-])c1ccc2nc(NS(=O)(=O)c3ccccc3[N+](=O)[O-])sc2c1	D1 antagonist -38.8, D1 ag 68.4 (no result: D1 potentiator)
CC(=O)N1CCc2c(sc(NC(=O)CSc3ccc(F)cc3)c2-c2nc3ccccc3s2)C1	none (no result: D1 antagonist, DRD3 antagonist)
C[C@H]1CN(S(=O)(=O)c2c(F)cccc2F)CCN1S(=O)(=O)c1ccc2c(c1)OCCO2	none (no result: D3 ag, DRD3 antagonist)
N#Cc1ccc(C(=O)NC(=S)NC2CCCCC2)cc1	DRD3 antagonist -55 (no result: D1 potentiator, D1 antagonist, D1 ag)
CC(=O)n1cc([C@H]2C=C(C(N)=O)O[C@@H](OCc3ccc(CO)cc3)C2)c2ccccc21	D3 ag 36 (no result: D1 potentiator, D1 antagonist, D1 ag)
CCCN(CCC)CCCOC(=O)c1ccc(Cl)cc1Cl	DRD3 antagonist -69.4
O=C(Cc1ccc(F)cc1)NCCc1csc(-c2cccc(F)c2)n1	none (no result: DRD3 antagonist)
CCNC(=O)C1(C)CCCN(Cc2cccc3ccccc23)C1 (stereo unspecified)	none (no result: D1 potentiator, D1 antagonist, D1 ag)
CN(C)CCNC(=O)Cn1ccc2cc(S(=O)(=O)N3CCCCCC3)ccc21	DRD3 antagonist -55
COc1cc(NS(=O)(=O)c2ccc(-n3cccn3)cc2)cc(OC)c1	none (no result: D1 potentiator, D1 antagonist, D1 ag)
COc1cc(NC(=O)C2CC(=O)NC3=C2C(=O)CCC3)c(OC)cc1Cl (stereo unspecified)	D3 ag 39.2
Cc1ccccc1Cn1c(SCc2ccc(C(=O)NC3CCCCC3)cc2)nc2ccncc21	none (no result: DRD3 antagonist)
COc1ccc(OCC(=O)Nc2ccc3c(c2)N(C)C(=O)c2ccccc2S3)cc1	none (no result: DRD3 antagonist)
O=C(Nc1ccc2ncccc2c1)Nc1ccc2ncccc2c1	D1 antagonist -36
Cc1oc(=O)c(NC(=O)c2ccccc2)cc1C(N)=O	none
COc1ccc2[nH]c(=O)c(CN(Cc3cccnc3)C(=O)Nc3ccccc3)cc2c1	D1 antagonist -37.0
COc1ccccc1-c1ccc2c(c1)C(C)(Cc1cccc(C#N)c1)C(=O)N2 (stereo unspecified)	none (no result: D1 potentiator, D1 antagonist, D1 ag)
Cc1ccc(NC(=O)CSc2ccc(C(N)=O)cc2[N+](=O)[O-])cc1C	none (no result: D1 antagonist)
COc1ccc(C(=O)N/N=C(\C)c2cccc(NC(=O)c3ccc(F)cc3)c2)c(OC)c1	D1 antagonist -37
O=C(NC(=S)NNC(=O)c1ccc(Cl)cc1Cl)c1cccnc1	none
COc1ccccc1N1CCN(CC(=O)Nc2ccc(CN3CCCCC3)cc2)CC1	DRD3 antagonist -65
Cn1nc(-c2ccccc2F)c2cc(C(=O)N3CCN(c4ccccc4F)CC3)sc21	D3 ag 51 (no result: DRD3 antagonist)
O=C(COc1ccc(Cl)cc1)N/N=C/CCc1ccccc1	DRD3 antagonist -60
O=c1c2ccccc2ncn1CCCSc1ccccc1	DRD3 antagonist -54 (no result: D1 potentiator, D1 antagonist, D1 ag)
CCN(CC)CCNC(=O)Cn1c(=O)c2cccn2c2ccc(F)cc21	none
CCN1CCc2nc3sc(C(=O)Nc4cccc(Cl)c4C)c(N)c3cc2C1	none (no result: DRD3 antagonist)
CSc1cccc(NC(=O)CCCOc2ccc(Cl)cc2C)c1	none
O=C(CSc1nc2c([nH]c3ccccc32)c(=O)n1-c1cccc(Cl)c1)N1CCc2ccccc21	none (no result: DRD3 antagonist)
Cc1noc(C)c1C(=O)OCC(=O)c1cc(C)n(Cc2ccccc2Cl)c1C	D1 antagonist -38
O=C(Nc1ccccc1)c1ccccc1NC(=O)c1ccccc1[N+](=O)[O-]	DRD3 antagonist inconclusive (no result: D1 potentiator, D1 antagonist, D1 ag)
CC1(c2ccc(Cl)cc2)NC(=O)N(CC(=O)N2CCc3ccccc3C2)C1=O (stereo unspecified)	D1 ag 32
O=C(CCn1c(=O)c2cccn2c2cccnc21)NCc1ccc(Cl)cc1	none (no result: DRD3 antagonist)
O=C(NCC1CCN(Cc2cccc(F)c2)CC1)c1cc2ccc3cccnc3c2[nH]1	none (no result: DRD3 antagonist)
COc1ccc(CCNC(=O)c2c(O)c3ccccc3n(C)c2=O)cc1	D3 ag 37
COc1ccnc(N2CCN(c3cccc(C(F)(F)F)c3)CC2)c1C#N	none
O=[N+]([O-])c1ccc(C2=NN(c3ccccc3)C(c3ccco3)C2)cc1 (stereo unspecified)	D1 antagonist -66.9, D1 ag 295.7
O=C(NN=Cc1c(O)ccc2ccccc12)c1ccc2c(c1)OCO2	none (no result: D1 potentiator, D1 antagonist, D1 ag)
COc1cc(Cl)c(C)cc1NC(=O)Cn1ncc2c([nH]c3ccccc32)c1=O	none (no result: DRD3 antagonist)
O=[N+]([O-])c1ccc(CN2CCN(c3ccccc3)CC2)o1	none
COc1ccc(C(=O)c2sc3nc(C)cc(-c4cccs4)c3c2N)cc1OC	D1 ag 82, D3 ag 52
FC(F)(F)c1cccnc1Oc1ccc(C2=NCCS2)cc1	D1 ag 37
COc1ccc2c3c(n(C(=O)OC(C)(C)C)c2c1)C1CC=C(COC(C)=O)CN1CC3 (stereo unspecified)	none (no result: D1 potentiator, D1 antagonist, D1 ag)
O=C(CCN1CCN(c2ccccc2)CC1)Nc1ccc(OCc2ccccc2)cc1	D3 ag 35
CCN1C(=O)/C(=C/C=C2/SCCN2C)SC1=S	D1 ag 41
Cc1ccc2oc(=O)c3cnn(CC(=O)N4CCN(c5ccc(F)cc5)CC4)c3c2c1	none (no result: DRD3 antagonist)
CC(C)(C)c1nnc(N/N=C/c2ccccc2)n(N)c1=O	none
CC(=O)c1ccc(NC(=O)COC(=O)CCC2CCCC2)cc1	none (no result: D1 potentiator, D1 antagonist, D1 ag)
CCCS(=O)(=O)c1nc(S(=O)(=O)c2ccc(C)cc2)c(N2CCN(CCO)CC2)s1	DRD3 antagonist -91
